Source: PubChem BioAssay
aSyn 5UTR act: Activators via SNCA 5'UTR binding, MLPCN | alpha-synuclein 5'UTR reporter, activators screen | activity score, % (tested at 7.5 µM), hits read low | actives 7.1% (n = 300,000); in the data active means activity score below about -60%
* hit, by the source's call. Not all results are given here.

SMILES	aSyn 5UTR act
Cc1ccc(NCC(=O)Nc2ccc(Br)cc2)cc1F	-77*
O=C(Cc1ccccc1)Nc1ccc(CN2CCOCC2)cc1	-87*
CCOc1ccc(-c2ccc(/C=C3/C(=N)N4C=CSC4=NC3=O)o2)c([N+](=O)[O-])c1	-72*
C/C(CC(=O)Nc1cc(C)ccn1)=N\NC(=O)c1cccc(C)c1O	-63*
O=c1c2cc(N3CCOCC3)ccc2[nH]c(=S)n1Cc1ccc(Cl)cc1	-121*
N=C1C(c2nc3ccccc3[nH]2)=C(O)CN1c1ccccc1	-293*
COc1cccc(NC(=S)N/N=C2\CC3CCC2(C)C3(C)C)c1 (stereo not drawn)	-78*
COc1ccccc1C(=O)NNC(=S)NC(=O)c1sc2ccccc2c1Cl	-138*
c1coc(C2Nc3ccccc3-c3nc4ccccc4n32)c1 (stereo not drawn)	-93*
Cn1cnc2cc(NC(=O)c3ccc(Cl)cc3)ccc21	-139*
Clc1ccc(CN=C2Nc3ccccc3CS2)cc1	-182*
O=C(/C=C/Nc1ccc([N+](=O)[O-])cc1)c1ccc(Br)cc1	-74*
O=C(c1cc2ccccc2o1)c1nc2c(n1O)CCCCC2	-73*
Cc1ccc2nc(=O)c(NNc3ccccc3)cnc2c1	-218*
CCC(=O)Nc1cccc(NC(=S)NC(=O)c2ccccc2)c1	-183*
Cc1csc(N/N=C/c2ccccn2)n1	69
COCCNC(=O)c1ccc2c(c1)ncn2-c1cccc(C)c1	-75*
CC(=O)N/N=C(/C)c1ccc(NC(=O)c2csc(C)c2C)cc1	-113*
O=C(c1ccc(S(=O)(=O)c2cccc(Cl)c2)c([N+](=O)[O-])c1)N1CCN(c2ccccn2)CC1	-62*
Cc1ccc(-c2ccc(SCC(=O)N3CCN(c4ccccc4)CC3)nn2)cc1	-91*
Oc1ccccc1N=Cc1sc2ccccc2c1Cl	-104*
c1ccc(N2CCN(c3nc(-c4ccccn4)nc4ccccc34)CC2)cc1	-78*
Cc1cccc(-n2ncc3c(NCCCn4ccnc4)ncnc32)c1	-129*
Cc1ccc(NC(=O)OCc2cc(-c3ccccc3)on2)cc1	-93*
CCCCNC(=O)N(C)c1nc2ccccc2s1	-133*
SMILES	aSyn 5UTR act
N/C(=N\OC(=O)CC1CCCCC1)c1ccccn1	-90*
O=C(/C=C/c1ccc2ccccc2n1)c1cc(Cl)ccc1O	-69*
CCc1ccc(NC(=S)Nc2cccc3cnccc23)cc1	-87*
COc1c(C)cccc1C(=O)Nc1ccc(N2CCN(S(C)(=O)=O)CC2)cc1	-146*
Cc1ccsc1CCNC(=O)C1CCC(=O)N(CCc2cccc(F)c2)C1 (stereo not drawn)	-102*
CCOc1ccccc1N/C=C(\C#N)c1nc2ccccc2n1C	-76*
Cc1cc(N2C(=O)C(O)=C(C(=O)c3cc4ccccc4o3)C2c2ccc(OC(C)C)cc2)no1 (stereo not drawn)	-91*
Cc1ccc(F)cc1NCC(=O)Nc1ccc(Br)cc1	-146*
N/C(=N\OC(=O)Cc1cccs1)c1ccccc1	-214*
COc1ccc2cc(C(=O)c3ccccc3)c(=O)oc2c1	-151*
Cc1cccc(C(=O)NC2CCCCCCC2)c1	-214*
Cc1ccc(C2Cc3cc(O)c(O)cc3CN2)cc1 (stereo not drawn)	89
COc1cc(NC(=O)c2cc3sccc3n2C)cc(OC)c1	-232*
Nc1nc(NCCOCCO)nc(NC2CCCCC2)c1[N+](=O)[O-]	68
CC(C)Oc1ccccc1C1Nc2ccccc2C(=O)N1c1ccc2c(c1)OCCO2 (stereo not drawn)	68
Cc1cc2n(n1)SC(Nc1cccc3ccccc13)N2 (stereo not drawn)	-94*
CCN(CC(=O)Nc1ccc2c(c1)OCCO2)C(=O)c1ccc(C(F)(F)F)cc1	-62*
CC(=O)c1cccc(NC(=O)CSc2ccc(-c3ccccn3)nn2)c1	69
Nc1c(C(=O)c2ccco2)oc2ccccc12	-113*
Cc1cc(C(=O)CSc2nnc(-c3cccnc3)n2-c2ccccc2)c(C)n1CC1CCCO1 (stereo not drawn)	-78*
CC1CCc2nc(/C(C#N)=C/c3cccnc3)sc2C1 (stereo not drawn)	-192*
CCOc1ccc2nc(NC(=O)CSc3ccccc3)sc2c1	-69*
CCOc1ccc(NC(=S)Nc2cccc3cnccc23)cc1	-89*
CCN(CC)S(=O)(=O)c1cccc(C(=O)N/N=C/c2cccc(O)c2O)c1	66
CCOC(=O)C1CCN(c2ccc(-c3cccs3)nn2)CC1	-212*
SMILES	aSyn 5UTR act
O=C(O)c1ccccc1-c1ccc(/C=C2\SC(=O)N(c3ccccc3)C2=O)o1	-72*
N#CCCN1CCCc2cc(N=Nc3ccc(C(F)(F)F)cc3)ccc21	-191*
Nc1ccc(-c2nc3ccc(C(=O)O)cc3s2)cc1	95
O=C1C=C(N2CCCCCC2)C(=O)N1c1ccc(Cl)cc1	-171*
N#CC1=C(N)Nc2nc3ccccc3n2C1c1ccc(F)cc1 (stereo not drawn)	-117*
COc1ccc(-c2nc3cc(NC(=S)NC(=O)Cc4ccccc4)ccc3o2)cc1	-143*
Cc1ccc(F)cc1NC(=O)CCc1c(C)nn(-c2ccc(N3CCCCC3)nn2)c1C	-82*
CC(C)c1ccc(-c2cc(C(=O)N3N=C(C(F)F)CC3(O)C(F)F)c3ccccc3n2)cc1 (stereo not drawn)	-166*
C=CCn1c(-c2ccccc2)c[nH]c1=S	-120*
COc1ccc(Br)cc1CN(C)C(C)C(=O)Nc1cc([N+](=O)[O-])ccc1OC (stereo not drawn)	51
O=C(COC(=O)c1ccccc1Cl)Nc1nccs1	-91*
COc1cccc(-c2nnc(-c3ccc(C(F)(F)F)cc3)o2)c1	-145*
O=C(NNC1=Nc2ccccc2SC1)c1ccc(Cl)cc1	96
Cc1ccccc1NC(=O)Nc1ccc2c(c1)OCO2	-129*
OC1CCN(C(=S)Nc2ccc(Nc3ccccc3)cc2)CC1	-116*
N=c1oc2ccccc2cc1-c1nc(-c2ccc(Cl)cc2)cs1	-82*
Cc1csc(=O)n1CC(=O)OCc1cccc2ccccc12	-90*
O=C(N/N=C\c1cn[nH]c1-c1ccccc1)c1cccnc1	-67*
O=C(Nc1nc2c(s1)COc1ccccc1-2)c1cccs1	-104*
O=C(N/N=C/c1cccc([N+](=O)[O-])c1)c1ccc2c(c1)OCCO2	-126*
CCOc1cc(/C=C/c2cc(C(F)(F)F)[nH]c(=O)n2)ccc1O	-79*
Cn1cnnc1SCC(=O)c1c[nH]c2ccccc12	-92*
Cc1ccc(Nc2nc(N)nc(CC#N)n2)cc1	-118*
CCCCCN1CC(O)=C(c2nc3ccccc3[nH]2)C1=N	-117*
O=C1/C(=C/c2ccc(N3CCOCC3)o2)SC(=Nc2ccccc2)N1CCc1c[nH]c2ccccc12	-121*
SMILES	aSyn 5UTR act
COC(=O)Cc1ccc2sc(-c3ccccc3)nc2c1	-208*
CC(=O)c1ccc(NC(=O)C2CC(=O)N(Cc3ccccc3)C2)cc1 (stereo not drawn)	-129*
COC(=O)c1ccc(C2N=C(c3cccs3)CC(c3ccccc3O)N2)cc1 (stereo not drawn)	-98*
Cc1ccc(/C(N)=N/OC(=O)Cc2cccs2)cc1	-169*
COC(=O)c1ccsc1NC(=O)CCc1ccccc1	-109*
COc1cccc(N2CCN(c3cnc4ccccc4n3)CC2)c1	-116*
COc1ccc(-c2cc3c(nn2)-c2ccccc2C3=O)cc1	98
O=C(CCSc1ccccc1)N1CCOCC1	-89*
Oc1ccc(-c2csc(-c3c[nH]c4ccccc34)n2)c(O)c1	-323*
CCCC(=O)n1nc(-c2ccc(C)cc2)nc1NCc1ccco1	-88*
COc1ccc(C(=O)O/N=C(\N)c2ccc(OC)c(OC)c2)cc1	-139*
COc1cccc(C(=O)Nc2cnn(C(C)C)c2)c1	-114*
CCOC(=O)Nc1sc2c(c1C#N)CCC(C)C2 (stereo not drawn)	-161*
COc1ccccc1-c1nnc(Nc2nc3c(OC)cccc3s2)o1	81
